Sampled rows, rich in hits. Any-hit rate of the full collection: about 0.28%.
NPYLR7 ag = agonists of mosquito NPYLR7 receptor, primary screen, cell-based, Aedes aegypti, calcium fluorescence, mosquito biting behavior; Aedes aegypti neuropeptide Y-like receptor 7 (NPYLR7); HEK293T NPYLR7/Galpha15, GCaMP6s calcium fluorescence; activation, % at 10 µM; actives 0.15% (n = 270,000); AID 1259423, 2018; in the data active = activation above about 40%;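 also: 0% = vehicle and 100% = reference agonist at the receptor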
hcGAS inh = Primary biochemical luminescence assay for human cyclic GMP-AMP synthase inhibitors; AID 1259398, 2018; recombinant h-cGAS, ATP depletion, Kinase-Glo luminescence; Q8N884; inhibition, % at 12.5 µM; actives 0.081% (n = 290,000);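 also: 0% = vehicle reaction and 100% = reaction without DNA for no activity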
mcGAS lum = cyclic GMP-AMP synthase inhibitors, mouse, primary biochemical chemiluminescence; Q8C6L5; recombinant cGAS, Kinase-Glo ATP depletion luminescence; inhibition, % at 12.5 µM; actives 0.15% (n = 160,000); AID 1259399, 2018;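 also: 0% = negative control wells and 100% = reference inhibitor with no enzyme activity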
Target sequence (Q8C6L5 whole entry, looked up): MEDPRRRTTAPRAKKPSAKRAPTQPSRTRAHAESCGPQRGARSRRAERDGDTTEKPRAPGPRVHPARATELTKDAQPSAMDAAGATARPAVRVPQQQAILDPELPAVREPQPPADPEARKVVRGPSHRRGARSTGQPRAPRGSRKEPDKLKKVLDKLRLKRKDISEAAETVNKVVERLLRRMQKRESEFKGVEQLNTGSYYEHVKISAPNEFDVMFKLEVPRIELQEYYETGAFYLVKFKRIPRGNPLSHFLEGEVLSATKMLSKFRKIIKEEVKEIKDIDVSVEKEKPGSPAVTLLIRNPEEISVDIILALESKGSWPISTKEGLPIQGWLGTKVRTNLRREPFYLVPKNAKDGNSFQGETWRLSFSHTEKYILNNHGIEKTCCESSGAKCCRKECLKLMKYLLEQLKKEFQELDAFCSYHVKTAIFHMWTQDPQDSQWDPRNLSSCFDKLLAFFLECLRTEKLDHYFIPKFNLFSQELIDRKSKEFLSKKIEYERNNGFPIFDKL
* hit, by the source's call; . = no result given. Rule as the data show it, unless noted: active = inhibition above about 40%; inactive = the rest.

SMILES	NPYLR7 ag	hcGAS inh	mcGAS lum
O=C(O)CN1C(=O)/C(=C/c2cc(Br)c(O)c(Br)c2)SC1=S	251*	3	7
CCOC(=O)c1cnn2c(C(=O)O)ccnc12	9	-7	.
COc1cc(NC(=O)N2CC(=O)N3CCc4c(F)cccc4C3C2)cc(OC)c1OC (stereo not drawn)	43*	-7	-8
O=C(NCc1cccc(C(F)(F)F)c1)c1csc(CSc2nnc(Cc3ccccc3)n2-c2ccccc2)n1	-2	-3	-5
CC(Sc1nnc(-c2ccc(Cl)cc2)o1)C(=O)N1CCCCCC1 (stereo not drawn)	7	3	.
O=C(NC1CCCc2ccccc21)c1ccccc1N1CCC(NS(=O)(=O)c2ccc(F)cc2)CC1 (stereo not drawn)	26	-6	-6
COc1cc(OC)c(OC)cc1/C=C1/SC(=S)N(CC(=O)O)C1=O	59*	-1	-3
O=S(=O)(Nc1cc(Sc2ncn[nH]2)c(O)c2ccccc12)c1ccc(Br)cc1	-5	-5	44*
OC(Cc1ccccc1)CN(Cc1c(-c2ccccc2F)noc1N1CCOCC1)CC1CCCO1 (stereo not drawn)	5	-7	-4
CN(Cc1ccc(F)cc1)Cn1nc(-c2cccc(S(=O)(=O)N3CCOCC3)c2)oc1=S	3	-5	-9
CCC(C)n1cc(/C=C2/C(=O)NC(=O)N(c3ccc4c(c3)OCO4)C2=O)c2ccccc21 (stereo not drawn)	52*	0	.
COc1cc(C=C2C(=O)N(C)C(=O)N(C)C2=O)cc([N+](=O)[O-])c1O	-20	11	46*
CCc1cccc2c(C(CC(=O)NCCCN3CCOCC3)c3cccc(C(F)(F)F)c3)c[nH]c12 (stereo not drawn)	.	-12	-10
CCOC(=O)c1c(NC(=O)COC(=O)C2(C)CC2(Cl)Cl)sc(C(C)=O)c1C (stereo not drawn)	23	-3	-5
O=C(CSc1nnc(Cc2ccccc2)n1-c1cccc(C(F)(F)F)c1)OCc1ccccc1	14	-9	-5
O=C(Cn1cnc2ccccc21)NCc1ccco1	2	-8	-6
CCN1CCc2c(sc(NC(=O)CS(=O)(=O)c3ccccc3)c2-c2nc3ccccc3s2)C1	22	-9	-8
O=[N+]([O-])C(C(Cl)=C(Cl)Cl)=C(N1CCOCC1)N1CCOCC1	-15	-8	.
O=c1cc(-c2cc(O)c(O)c(O)c2)oc2cc(O)cc(O)c12	22	22	.
COCCN1CC(CO)C2(CCN(C(=O)C3CC=CC3)CC2)C1 (stereo not drawn)	.	45*	-7
CCCCC(=O)Nc1sc2c(c1-c1nc3ccccc3s1)CCN(C(C)=O)C2	3	-1	.
O=C(O)c1ccc(S(=O)(=O)c2ccc3c(c2)C(=O)N(N2C(=O)c4ccccc4C2=O)C3=O)cc1	0	-1	-5
CCOC(=O)C1CCCN(CC(=O)N2N=C(c3ccccc3Cl)CC2c2ccc3c(c2)OCO3)C1 (stereo not drawn)	-2	-4	-4
CC(=O)Cc1nsc(NC(=O)c2ccc(-c3ccc([N+](=O)[O-])cc3)o2)n1	-3	3	0
Cc1nc2nc(-c3cc(Cl)ccc3O)cc(C(=O)O)c2[nH]1	-2	9	51*
SMILES	NPYLR7 ag	hcGAS inh	mcGAS lum
CC1CCCCN1CCCNC(=O)c1csc(CSc2nnc(-c3cccnc3)n2-c2ccccc2F)n1 (stereo not drawn)	14	-2	-5
Cc1cc(C)c2cc3c(cc2n1)CCN3CC(O)CO (stereo not drawn)	188*	-3	.
Cc1ccccc1C1CCCN1C(=O)C(C)(C)NC(=O)c1cccs1 (stereo not drawn)	-3	50*	.
COc1cc([N+](=O)[O-])ccc1-c1ccc(/C=C2/NC(=S)NC2=O)o1	1	-3	-1
COc1cc(C=NNC(=O)Cc2cccs2)cc(OC)c1OC	0	1	-1
CCOCCCN1COc2ccc3c(c2C1)O/C(=C\c1ccc(OC)cc1)C3=O	42	-6	-8
CCOC(=O)c1ccccc1-c1c2ccc(=N)cc-2oc2cc(N)ccc12	120*	-2	-12
Cc1ccn2c(CNCc3ccc(F)cc3F)c(C(=O)N3CCCCCC3)nc2c1	17	-6	.
Cc1nc(NCCNC(=O)c2ccccc2)cc(N2CCOCC2)n1	-2	-5	.
CCn1nc(-c2cc(Br)cs2)nc2c(=O)n(C)c(=O)nc1-2	5	22	60*
O=S(=O)(Nc1nc2n(n1)C(c1ccccc1)CC(c1ccccc1)=N2)c1ccccc1 (stereo not drawn)	25	-9	-3
COc1ccc2c(c1)CCC(=Cc1cc(Br)ccc1OC)C2=O	-1	-2	-5
Cc1ccc(C)c(S(=O)(=O)N2CCC(c3nc(-c4ccc(F)c(F)c4)no3)CC2)c1	-9	3	2
Cn1c(SCC(=O)N2CCCC(C(N)=O)C2)nnc1-c1ccccc1 (stereo not drawn)	-1	-5	-8
CCc1ccc(/C=C2\Oc3c(ccc4c3CN(C3CCS(=O)(=O)C3)CO4)C2=O)cc1 (stereo not drawn)	66*	0	-1
Cc1ccc(C2=NN(C(=O)CN3CCN(C)CC3)C(c3ccccc3Cl)C2)cc1 (stereo not drawn)	45*	1	0
Cc1ccc(/C=C2/Oc3cc(O)ccc3C2=O)s1	165*	6	-9

Bioassay records: PubChem BioAssay, Fisher Drug Discovery Resource Center
